Compounds with a hit are over-represented: about 3.9% of the library has one in this group of screens.
3CLpro inhibitor: SARS-CoV 3CLpro protease inhibition; recombinant SARS-CoV 3CLpro, quenched FRET peptide cleavage; 290,000 compounds, 0.14% hits; inhibition, % at 6 µM; AID 1706; in the data active = inhibition above about 12%
BoNT-A LC inh2: BoNT A light chain protease inhibition. multiplex microsphere protease substrate cleavage, flow cytometry. inhibition, % at 10 µM. 360,000 compounds, 0.17% hits. AID 588499; note: plate controls were buffer without enzyme for full effect and enzyme alone for no effect
Anthrax LF prot: anthrax lethal factor protease inhibition. inhibition, % at 10 µM. AID 588501. P15917. 360,000 compounds, 0.12% hits. multiplex microsphere protease cleavage assay, LF; note: plate controls were buffer without enzyme for full effect and enzyme alone for no effect
BoNT-F LC inh: inhibitors of Botulinum neurotoxin F light chain protease | Multiplex microsphere protease cleavage assay, flow cytometry | inhibition, % at 10 µM | 360,000 compounds, 0.22% hits; in the data active = inhibition above about 35%, passing the limit was not always enough; inconclusive = no clear call, values can overlap the other calls; note: plate controls were buffer without enzyme for full effect and enzyme alone for no effect
DUSP3 inh: inhibitors of human VHR1 phosphatase (DUSP3); recombinant VHR phosphatase, pNPP absorbance; 290,000 compounds, 0.52% hits; inhibition, % at 13.3 µM; AID 1654; P51452; in the data active = inhibition above about 50%
Target sequence (P51452 whole entry, looked up): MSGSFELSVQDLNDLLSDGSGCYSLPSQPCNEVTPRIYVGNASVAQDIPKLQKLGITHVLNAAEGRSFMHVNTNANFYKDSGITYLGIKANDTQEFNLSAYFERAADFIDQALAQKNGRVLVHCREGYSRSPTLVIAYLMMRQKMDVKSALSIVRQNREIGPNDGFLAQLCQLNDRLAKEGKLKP
Bead autofluor: flagged as autofluorescent in microsphere protease counterscreen. compound autofluorescence counterscreen, microsphere flow cytometry; active compounds read high. 360,000 compounds, 3.1% hits. fluorescence intensity (test concentration not listed); in the data active = fluorescence intensity above about 16000; inconclusive = no clear call, values can overlap the other calls
Active calls of the source: *. Cut-off read from the data, not from the text of the source, unless noted: active = inhibition above about 30%; inconclusive = no clear call, values can overlap the other calls; inactive = below that.

`Cc1cc(C(=O)Nc2nnc(C(F)(F)F)s2)no1` gave 3CLpro inhibitor -2, BoNT-A LC inh2 0, Anthrax LF prot 1, BoNT-F LC inh 0, DUSP3 inh -1 and Bead autofluor 22963*.
COc1ccc(NC(=O)CSc2nnc(-c3cccnc3)o2)cc1 was read as 3CLpro inhibitor 4, BoNT-A LC inh2 5, Anthrax LF prot -1, BoNT-F LC inh 9, DUSP3 inh -20 and Bead autofluor 21010*.
For CCOc1ccccc1C1C(C#N)=C(N)SC(N)=C1C#N the results were 3CLpro inhibitor 1, BoNT-A LC inh2 24, Anthrax LF prot 21, BoNT-F LC inh 51*, DUSP3 inh 30 and Bead autofluor 4715.
Screening CCOC(=O)Cc1csc(NC(=O)c2cccc(OC)c2)n1 returned 3CLpro inhibitor -1, BoNT-A LC inh2 0, Anthrax LF prot -4, BoNT-F LC inh inconclusive, DUSP3 inh 22 and Bead autofluor 2549.
Screening Cc1ccc2cc(-c3noc(C(C)(C)C)n3)c(=O)[nH]c2c1 returned 3CLpro inhibitor -4, BoNT-A LC inh2 2, Anthrax LF prot 2, BoNT-F LC inh 3, DUSP3 inh 12 and Bead autofluor 22460*.
CCOc1ccccc1N1CC(C(=O)NCCc2ccc(S(N)(=O)=O)cc2)CC1=O (stereo not drawn) was read as 3CLpro inhibitor -2, BoNT-A LC inh2 1, Anthrax LF prot -2, BoNT-F LC inh -2, DUSP3 inh 6 and Bead autofluor 20308*.
For O=S(=O)(c1ccc(S(=O)(=O)N(Cc2ccccc2)Cc2ccco2)cc1)N1CCCC1 the results were 3CLpro inhibitor 1, BoNT-A LC inh2 -4, Anthrax LF prot -4, BoNT-F LC inh -4 and Bead autofluor 16963*.
Screening COc1ccc(C2C(C(=O)O)CC(=O)N2C2CCCCC2)cc1 (stereo not drawn) returned 3CLpro inhibitor 4, BoNT-A LC inh2 inconclusive, Anthrax LF prot 1, BoNT-F LC inh 2, DUSP3 inh 6 and Bead autofluor 20476*.
Screening COc1ccccc1C(=O)COC(=O)CCCN=C1NS(=O)(=O)c2ccccc21 returned BoNT-A LC inh2 1, Anthrax LF prot 10, BoNT-F LC inh inconclusive and Bead autofluor 6256.
COc1cccc(-c2noc(CCC(=O)NCCc3ccccc3)n2)c1 was read as 3CLpro inhibitor 3, BoNT-A LC inh2 -2, Anthrax LF prot 11, BoNT-F LC inh 6, DUSP3 inh 58* and Bead autofluor 3572.
O=C(/C=C/c1ccc([N+](=O)[O-])cc1)N1CCN(S(=O)(=O)c2cccs2)CC1 was read as 3CLpro inhibitor 1, BoNT-A LC inh2 -1, Anthrax LF prot -7, BoNT-F LC inh -13, DUSP3 inh 23 and Bead autofluor 4475.
O=C(CSc1nnnn1-c1ccc(Cl)cc1)N1CCc2ccccc2C1 was read as 3CLpro inhibitor -5, BoNT-A LC inh2 1, Anthrax LF prot 2, BoNT-F LC inh 3, DUSP3 inh 15 and Bead autofluor 21981*.
Cc1nc2cc(Cl)ccc2c(=O)n1Cc1ccncc1 was read as 3CLpro inhibitor -2, BoNT-A LC inh2 -2, Anthrax LF prot -1, BoNT-F LC inh -8, DUSP3 inh 2 and Bead autofluor 4313.
Screening O=C(Nc1cccc(S(=O)(=O)NC2=NCCC2)c1)c1cn(-c2ccccc2)nc1-c1ccc(F)cc1 returned BoNT-A LC inh2 -1, Anthrax LF prot 1, BoNT-F LC inh -2 and Bead autofluor 8983.
COc1ccc(CCC(=O)N2CCN(C3CCCCC3)CC2)cc1 was read as 3CLpro inhibitor 3, BoNT-A LC inh2 0, Anthrax LF prot -1, BoNT-F LC inh 0, DUSP3 inh 1 and Bead autofluor 20796*.
For Cc1cc(C)cc(OC(=O)CS(=O)c2ccc(C(F)(F)F)cc2[N+](=O)[O-])c1 (stereo not drawn) the results were 3CLpro inhibitor -3, BoNT-A LC inh2 -2, Anthrax LF prot -10, BoNT-F LC inh 5, DUSP3 inh 27 and Bead autofluor 10026.
N#CC(c1cccc(C(F)(F)F)c1)(c1ncc(C(F)(F)F)cc1Cl)N1CCOCC1 (stereo not drawn) was read as 3CLpro inhibitor -1, BoNT-A LC inh2 0, Anthrax LF prot -6, BoNT-F LC inh -2, DUSP3 inh 20 and Bead autofluor 23108*.
For COc1ccc(OCC(O)CNC(=O)c2ccc(Br)cc2)cc1 (stereo not drawn) the results were 3CLpro inhibitor -3, BoNT-A LC inh2 3, Anthrax LF prot -6, BoNT-F LC inh 6, DUSP3 inh 17 and Bead autofluor 21623*.
`O=S(=O)(NCCc1ccncc1)c1ccc(Br)cc1` gave 3CLpro inhibitor -5, BoNT-A LC inh2 1, Anthrax LF prot 0, BoNT-F LC inh 4, DUSP3 inh 12 and Bead autofluor 22923*.
Cc1ccc(S(=O)(=O)N2CCC(C(=O)N[C@H](C(=O)NCC3CCCO3)C(C)C)CC2)cc1 (stereo partly drawn) was read as 3CLpro inhibitor 5, BoNT-A LC inh2 -1, Anthrax LF prot -2, BoNT-F LC inh -1, DUSP3 inh -6 and Bead autofluor 20985*.
`CNC(=O)c1c(NC(=O)c2ccco2)sc2c1CCCC2` gave 3CLpro inhibitor 2, BoNT-A LC inh2 0, Anthrax LF prot 1, BoNT-F LC inh -2, DUSP3 inh -2 and Bead autofluor 5943.
`CNC(=S)NNC(=O)c1cccn(Cc2cccc(Cl)c2)c1=O` gave 3CLpro inhibitor 2, BoNT-A LC inh2 -2, Anthrax LF prot 0, BoNT-F LC inh -3, DUSP3 inh 6 and Bead autofluor 24235*.
Screening COc1cc(NC(=O)COn2nnc3ccc(S(C)(=O)=O)cc32)cc(OC)c1 returned 3CLpro inhibitor 6, BoNT-A LC inh2 0, Anthrax LF prot 1, BoNT-F LC inh 0, DUSP3 inh 5 and Bead autofluor 3948.
Cc1cccn2cc(-c3ccc(S(=O)(=O)N4CCOCC4)cc3)nc12 was read as 3CLpro inhibitor -4, BoNT-A LC inh2 0, Anthrax LF prot 1, BoNT-F LC inh -1, DUSP3 inh -14 and Bead autofluor 23299*.
For O=C(Nc1ccccc1C(F)(F)F)c1cc(-c2ccccc2O)on1 the results were 3CLpro inhibitor 3, BoNT-A LC inh2 -1, Anthrax LF prot -3, BoNT-F LC inh -9, DUSP3 inh -4 and Bead autofluor 10120.
COc1ccc(C(=O)NCC(=O)OCC(=O)N2N=C(c3ccc(Cl)cc3)CC2c2ccco2)cc1OC (stereo not drawn) was read as 3CLpro inhibitor 5, BoNT-A LC inh2 -1, Anthrax LF prot -2, BoNT-F LC inh 5, DUSP3 inh 3 and Bead autofluor 3696.
`COc1ccc(S(=O)(=O)NC(C)C(=O)Nc2ccccc2)cc1Cl` (stereo not drawn) gave 3CLpro inhibitor 1, BoNT-A LC inh2 -2, Anthrax LF prot 2, BoNT-F LC inh 0, DUSP3 inh 24 and Bead autofluor 6053.
CC(=O)C1=C(O)C(=O)N(c2ccc(Br)cc2)C1c1ccccc1[N+](=O)[O-] (stereo not drawn) was read as 3CLpro inhibitor -4, BoNT-A LC inh2 -4, Anthrax LF prot 11, BoNT-F LC inh -12, DUSP3 inh -4 and Bead autofluor 3483.
